The values below come from PubChem BioAssay (NCATS).

The nature of experiment [1]: Cell Viability - BJ (AID 421; calls by dose curve;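 note: potency is the fitted concentration of half-maximal effect; cells exposed to compound for 40 hours at 37 °C before readout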). The conditions noted are these: BJ fibroblast viability, qHTS. The gist of the method: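 Cytotoxicity as drop in intracellular ATP (CellTiter-Glo, 20 min RT) after 40 hr compound exposure of BJ fibroblasts at 37 °C. Titrations scaled between DMSO and 100 uM tamoxifen, Hill-fitted for AC50.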
Experiment [2] can be described thus: Cell Viability - MRC5 (AID 434; calls by dose curve;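 note: potency is the fitted concentration of half-maximal effect; cells exposed to compound for 40 hours at 37 °C; potency reflects cytotoxicity seen as loss of intracellular ATP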). The conditions noted are these: MRC5 lung fibroblast viability, qHTS. The method, boiled down:
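Decrease in intracellular ATP, quantified by luciferase light output, reflects compound toxicity toward MRC5 cells exposed for 40 hr in complete culture medium. Concentration-response curves, scaled between DMSO and 100 uM tamoxifen, gave AC50 values.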
(qHTS replaces the single test concentration by a dilution series.)

Experiment [3] in a line: Cellular Toxicity (caspase-3) Renal Proximal Tubule (AID 667).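 Note: cells exposed to compound for 16 hours at 37 °C before detection; 0% = DMSO basal and 100% = 10 µM staurosporine.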 The conditions noted are these: renal proximal tubule cells; at 91.7 µM (top of the series) unless noted. The gist of the method: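 In qHTS format, rat primary proximal tubule cells seeded at 1000 per well are exposed to compounds for 16 hours at 37 °C. An increase in Caspase-Glo 3/7 luminescence indicates caspase activation.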

The target in experiment [4] is Cytochrome P450 3A4 (Homo sapiens) (UniProt P08684). The experiment can be described thus: qHTS Assay for Inhibitors and Substrates of Cytochrome P450 3A4 (AID 884). Note: nearly all actives have a fitted effect of over 50% in size. Note: potency is the fitted concentration of half-maximal effect. The conditions noted are these: recombinant CYP3A4, Luciferin-PPXE luminescence; series mostly up to 57.1 µM. The gist of the method: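 Luminescent readout of luciferin produced by CYP3A4 (20 nM) dealkylation of Luciferin-PPXE, 25 uM (its KM). NADPH-driven reaction ran 60 min at RT after 10 min compound preincubation; data scaled to 57 uM ketoconazole as 100% inhibition.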

Experiment [5] in a line: MultiTox-Fluor Cytotoxicity Assay - LYMP1-002 - Live Cells (AID 955). Note: % is set by controls: 0 for no effect and ±100 for the full control effect. The conditions noted are these: LYMP1-002 lymphoblastoid live-cell protease fluorescence viability; series mostly up to 46.1 µM. The method, boiled down:
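In this qHTS viability format, lymphoblastoid cells (LYMP1-002, human) received compound for 16 hr at 37 C. Fluorogenic GF-AFC cleavage by viable cells was detected at 405/510 nm after 1 h at room temperature.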

Experiment [6] can be described thus: MultiTox-Fluor Cytotoxicity Assay - LYMP1-003 - Live Cells (AID 962).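 Note: 0% = DMSO only and full loss = 92 µM tetraoctylammonium bromide; cytotoxic hits lower the live-cell protease signal.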 The conditions noted are these: LYMP1-003 lymphoblastoid cells, MultiTox-Fluor live-cell protease fluorescence; series mostly up to 92.2 µM. The method, boiled down: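 Human lymphoblastoid line LYMP1-003 in complete culture medium, treated 16 hr with titrated compounds. Viable cells quantified via cell-permeant GF-AFC substrate fluorescence; AC50 derived by Hill fitting.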

Experiment [7] is described as follows: Cell Viability - LYMP2-008 (AID 980). Note: nearly all actives have a fitted effect of over 60% in size. Note: potency is the fitted concentration of half-maximal effect. The conditions noted are these: LYMP2-008 lymphoblastoid cell viability, qHTS; series mostly up to 92.2 µM. The method, boiled down:
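Measured: ATP-dependent luminescence, proportional to viable cell number, in human lymphoblastoid cells treated 24 hr with compound in complete culture medium. Values are AC50s from Hill-equation modelling of qHTS titrations.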

Experiment [8] can be described thus: qHTS assay for small molecule agonists of the antioxidant response element (ARE) signaling pathway measured by Nrf2-dependant transcriptional activity - cell viability counter screen (AID 720653; active = well fitted curve in the direction sought with a large enough effect in the repeat runs; an effect the other way counts as inactive or inconclusive; note: potency is the fitted concentration of half-maximal effect; for max response: % is set by controls: 0 for no effect and ±100 for the full control effect). The conditions noted are these: ARE-bla HepG2 viability, CellTiter-Glo ATP luminescence, 16 h; max response: hits give low values. The method, boiled down: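 ARE-bla HepG2 cells (2,000/well) rested 5 hrs at 37C/5% CO2, then exposed to compounds in DMSO for 16 hrs. Viability was read in the same wells as intracellular ATP by luminescence, 30 min at room temperature after reagent addition.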

Experiment [9] can be described thus: Cell Viability - SK-N-SH (AID 435; calls by dose curve;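 note: potency is the fitted concentration of half-maximal effect; compound exposure lasted 40 h at 37 °C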). The conditions noted are these: SK-N-SH neuroblastoma cell viability qHTS. The gist of the method: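 Cells seeded at 1500 per well and incubated 5 hr at 37 °C. Compound added, then 40 hr at 37 °C. CellTiter-Glo added, 20 min at room temperature, luminescence read.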
Experiment [10] has as its target Mitogen-activated protein kinase 10 (Mus musculus) (UniProt Q61831). The experiment can be described thus: JNK3 AlphaScreen Assay (AID 530; active = well fitted curve in either direction with a large enough effect, not every such curve was filed as active;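 note: kinase came from lysate of stimulated human HepG2 cells; % is set by controls: 0 for no effect and ±100 for the full control effect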). The conditions noted are these: JNK3 lysate, c-Jun phosphorylation; series mostly up to 57.1 µM. The gist of the method: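 Biotinylated GST-cJun(1-79) served as substrate for JNK3 in HepG2 lysates stimulated with IL-1beta and TNF-alpha. ATP was 10 uM final, pH 7.6. Ser73 phosphorylation was quantified by AlphaScreen (680 nm excitation).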

For experiment [11], the target named is Cytochrome P450 3A4 (Homo sapiens) (UniProt P08684). The experiment can be described thus: qHTS Assay for Activators of Cytochrome P450 3A4 (AID 885). Note: nearly all actives have a fitted effect of over 65% in size. The conditions noted are these: recombinant CYP3A4, Luciferin-PPXE luminescence, 60 min; series mostly up to 57.1 µM. The gist of the method:
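Luminescent readout of luciferin formed from 25 uM Luciferin-PPXE (KM level) by 20 nM CYP3A4 in 200 mM KPO4, with 60 min NADPH-driven reaction at room temperature after 10 min compound exposure. Ketoconazole (57 uM) defined 100% inhibition.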

Experiment [12] has as its target Cytochrome P450 1A2 (Homo sapiens) (UniProt P05177). Briefly: p450-cyp1a2 (AID 410; calls by dose curve; note: potency is the fitted concentration of half-maximal effect). The conditions noted are these: recombinant CYP1A2, luciferin-ME demethylation, luminescence; series mostly up to 57 µM. The gist of the method: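 Read-out is luminescence from luciferin produced by CYP1A2 demethylation of Luciferin-ME (100uM, at Km). Detection reagent stopped the 60 min NADPH-dependent reaction; signals were normalized to 57 uM furafylline.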

The target in experiment [13] is Glucocorticoid receptor (Homo sapiens) (UniProt P04150). The experiment can be described thus: GR-EFC Redistribution (AID 451; calls by dose curve; note: potency is the fitted concentration of half-maximal effect). The conditions noted are these: CHO-K1 GR-EFC translocation, beta-gal luminescence, 2 h. The gist of the method: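 CHO-K1 cells stably expressing nuclear-localized β-gal enzyme acceptor and GR fused C-terminally to the enzyme donor fragment; ligand-driven nuclear translocation restores β-gal by complementation. Compounds titrated up to 46 uM final, 2 h at 37 °C; luminescence read.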

In experiment [14] the target is Cytochrome P450 2D6 (Homo sapiens) (UniProt P10635). Briefly: qHTS Assay for Inhibitors and Substrates of Cytochrome P450 2D6 (AID 891). Note: potency is the fitted concentration of half-maximal effect; nearly all actives have a fitted effect of over 60% in size. The conditions noted are these: recombinant CYP2D6, luciferin-ME EGE luminescence; series mostly up to 57.1 µM. The gist of the method: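 Luminescent read-out of luciferin formed by 5 nM human CYP2D6 demethylating 30 uM Luciferin-ME EGE (Km level) over 60 min at room temperature after NADPH regeneration addition. Data normalized to full inhibition by 1.43 uM quinidine.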

Experiment [15] deals with Cytochrome P450 2C9 (Homo sapiens) (UniProt P11712). The experiment can be described thus: qHTS Assay for Inhibitors and Substrates of Cytochrome P450 2C9 (AID 883). Note: % is set by controls: 0 for no effect and ±100 for the full control effect; nearly all actives have a fitted effect of over 60% in size. The conditions noted are these: recombinant CYP2C9, luciferin-H luminescence, 60 min; series mostly up to 57.1 µM. The method, boiled down: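 Human CYP2C9 (10nM) hydroxylated Luciferin-H (100uM, at its KM) to luciferin in 25mM KPO4. Compound was preincubated 10 min at 37C, then NADPH regeneration started a 60 min reaction at 37C. Luminescence was read after detection reagent, normalized to 57uM sulphaphenazole.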

Experiment [16] concerns the target Cytochrome P450 2C19 (Homo sapiens) (UniProt P33261). Briefly: qHTS Assay for Inhibitors and Substrates of Cytochrome P450 2C19 (AID 899). Note: potency is the fitted concentration of half-maximal effect; nearly all actives have a fitted effect of over 60% in size. The conditions noted are these: recombinant CYP2C19, luciferin-H EGE luminescence; series mostly up to 57.1 µM. The method, boiled down: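 Human CYP2C19 (5nM) with Luciferin-H EGE at 10uM (its KM) in 50mM KPO4 was preincubated with compound for 10 min at 37C. NADPH regeneration started a 60 min 37C reaction. Luciferin was read by luminescence, normalized to 57uM ketoconazole.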

Several values for one entry are separate records, joined by “and”; a condition that tells them apart may be missing. Equal values may be shown once. Values without a mark were called inactive. Results filed as inconclusive are left out. Activity calls are given as the source filed them. Unless noted, calls come from the whole dose curve; as a rule, active = well fitted curve in the direction sought with a large enough effect; inconclusive = small, poorly fitted or top-dose-only effect, or another doubt; inactive = no such curve, though single readings can be large; an effect the other way counts as inactive or inconclusive.

Cytochrome P450 1A2 (Homo sapiens), sequence (P05177 whole entry, looked up): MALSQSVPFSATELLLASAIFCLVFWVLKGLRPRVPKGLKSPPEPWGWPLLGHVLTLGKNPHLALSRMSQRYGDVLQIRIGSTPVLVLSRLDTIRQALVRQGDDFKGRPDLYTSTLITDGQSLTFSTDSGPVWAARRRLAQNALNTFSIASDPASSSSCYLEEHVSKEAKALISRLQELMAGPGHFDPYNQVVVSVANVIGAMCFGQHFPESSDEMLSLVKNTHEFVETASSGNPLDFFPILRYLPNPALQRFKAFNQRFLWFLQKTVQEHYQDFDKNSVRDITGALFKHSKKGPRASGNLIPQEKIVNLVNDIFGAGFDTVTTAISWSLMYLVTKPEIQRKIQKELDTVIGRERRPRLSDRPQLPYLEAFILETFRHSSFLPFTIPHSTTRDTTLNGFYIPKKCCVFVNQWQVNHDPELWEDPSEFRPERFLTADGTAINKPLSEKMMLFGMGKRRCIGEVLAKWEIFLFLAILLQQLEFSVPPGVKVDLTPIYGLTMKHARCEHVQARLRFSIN
Cytochrome P450 3A4 (Homo sapiens), sequence (P08684 whole entry, looked up): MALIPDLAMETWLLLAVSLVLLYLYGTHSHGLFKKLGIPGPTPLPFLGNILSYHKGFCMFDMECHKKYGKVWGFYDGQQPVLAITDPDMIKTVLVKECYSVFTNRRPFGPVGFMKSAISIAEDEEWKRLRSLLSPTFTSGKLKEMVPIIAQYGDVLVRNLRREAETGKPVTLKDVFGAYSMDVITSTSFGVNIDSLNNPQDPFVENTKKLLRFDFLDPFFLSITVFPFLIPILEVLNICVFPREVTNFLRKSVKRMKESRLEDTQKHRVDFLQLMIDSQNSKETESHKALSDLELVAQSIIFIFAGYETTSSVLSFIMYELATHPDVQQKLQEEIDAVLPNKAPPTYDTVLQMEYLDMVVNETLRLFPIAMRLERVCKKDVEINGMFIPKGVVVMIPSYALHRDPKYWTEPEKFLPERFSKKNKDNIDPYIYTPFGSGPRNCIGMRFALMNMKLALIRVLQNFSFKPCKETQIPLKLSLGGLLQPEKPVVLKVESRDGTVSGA
Glucocorticoid receptor (Homo sapiens), sequence (P04150 whole entry, looked up, the tested form may be a part): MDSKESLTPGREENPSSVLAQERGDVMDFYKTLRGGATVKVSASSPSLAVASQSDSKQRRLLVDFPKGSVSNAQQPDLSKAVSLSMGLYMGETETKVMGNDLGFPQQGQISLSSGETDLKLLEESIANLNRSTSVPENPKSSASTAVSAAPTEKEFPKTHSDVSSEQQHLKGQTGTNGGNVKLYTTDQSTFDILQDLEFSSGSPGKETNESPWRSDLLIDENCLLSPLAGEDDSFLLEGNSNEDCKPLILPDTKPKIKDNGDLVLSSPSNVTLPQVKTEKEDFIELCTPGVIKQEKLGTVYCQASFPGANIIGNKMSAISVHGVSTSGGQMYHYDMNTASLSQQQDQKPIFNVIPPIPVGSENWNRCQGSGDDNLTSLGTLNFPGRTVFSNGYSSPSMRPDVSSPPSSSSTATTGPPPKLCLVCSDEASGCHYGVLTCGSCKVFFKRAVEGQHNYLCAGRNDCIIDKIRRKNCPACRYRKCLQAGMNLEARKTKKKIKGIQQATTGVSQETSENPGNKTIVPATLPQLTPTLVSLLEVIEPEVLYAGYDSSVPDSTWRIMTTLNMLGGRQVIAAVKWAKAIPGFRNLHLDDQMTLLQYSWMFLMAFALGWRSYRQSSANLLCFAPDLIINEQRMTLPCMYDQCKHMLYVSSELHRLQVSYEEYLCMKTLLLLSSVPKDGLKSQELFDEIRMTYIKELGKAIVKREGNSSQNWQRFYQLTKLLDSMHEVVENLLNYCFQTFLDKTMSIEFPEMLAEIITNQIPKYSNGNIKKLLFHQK
Cytochrome P450 2D6 (Homo sapiens), sequence (P10635 whole entry, looked up): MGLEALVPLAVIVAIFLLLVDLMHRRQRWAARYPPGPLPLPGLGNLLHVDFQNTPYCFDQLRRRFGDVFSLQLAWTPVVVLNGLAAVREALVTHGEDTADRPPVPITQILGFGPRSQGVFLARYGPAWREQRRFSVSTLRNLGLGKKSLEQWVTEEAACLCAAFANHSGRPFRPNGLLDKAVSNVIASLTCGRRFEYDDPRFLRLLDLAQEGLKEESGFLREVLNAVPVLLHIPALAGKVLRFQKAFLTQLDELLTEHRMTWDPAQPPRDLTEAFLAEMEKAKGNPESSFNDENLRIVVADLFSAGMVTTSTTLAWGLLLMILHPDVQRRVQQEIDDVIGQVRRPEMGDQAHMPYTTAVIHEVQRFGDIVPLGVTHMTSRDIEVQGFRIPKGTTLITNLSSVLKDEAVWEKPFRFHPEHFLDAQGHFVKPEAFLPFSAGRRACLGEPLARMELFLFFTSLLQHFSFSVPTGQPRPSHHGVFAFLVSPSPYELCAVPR
Cytochrome P450 2C19 (Homo sapiens), sequence (P33261 whole entry, looked up): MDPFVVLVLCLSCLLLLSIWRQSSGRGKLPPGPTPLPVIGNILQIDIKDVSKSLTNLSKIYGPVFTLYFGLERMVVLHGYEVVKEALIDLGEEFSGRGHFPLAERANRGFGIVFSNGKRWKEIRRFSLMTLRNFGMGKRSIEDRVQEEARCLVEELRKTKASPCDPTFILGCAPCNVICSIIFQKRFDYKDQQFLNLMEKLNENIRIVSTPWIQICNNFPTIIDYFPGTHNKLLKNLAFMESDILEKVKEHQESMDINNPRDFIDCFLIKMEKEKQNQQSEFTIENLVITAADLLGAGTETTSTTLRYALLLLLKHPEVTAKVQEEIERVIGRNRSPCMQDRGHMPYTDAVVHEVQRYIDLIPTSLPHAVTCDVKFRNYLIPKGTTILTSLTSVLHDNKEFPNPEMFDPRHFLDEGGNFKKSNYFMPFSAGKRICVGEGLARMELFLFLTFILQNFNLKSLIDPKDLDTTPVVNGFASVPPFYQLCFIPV
Cytochrome P450 2C9 (Homo sapiens), sequence (P11712 whole entry, looked up): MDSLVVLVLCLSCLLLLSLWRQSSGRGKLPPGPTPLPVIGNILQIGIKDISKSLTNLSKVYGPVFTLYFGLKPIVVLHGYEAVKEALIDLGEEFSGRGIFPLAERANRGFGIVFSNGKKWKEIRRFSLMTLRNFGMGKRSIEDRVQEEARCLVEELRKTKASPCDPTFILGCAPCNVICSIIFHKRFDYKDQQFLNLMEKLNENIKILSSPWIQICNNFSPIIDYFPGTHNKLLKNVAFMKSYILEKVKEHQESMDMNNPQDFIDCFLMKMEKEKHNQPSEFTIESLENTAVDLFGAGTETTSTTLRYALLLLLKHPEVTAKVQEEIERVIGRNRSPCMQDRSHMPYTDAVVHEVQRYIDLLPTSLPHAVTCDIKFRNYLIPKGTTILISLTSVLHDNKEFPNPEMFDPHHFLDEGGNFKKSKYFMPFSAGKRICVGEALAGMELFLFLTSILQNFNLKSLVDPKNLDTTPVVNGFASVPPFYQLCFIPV

For `C(=NC1CCCCC1)=NC1CCCCC1`, the Potency in experiment [1] was more than 92 µM; in experiment [2] it was more than 92 µM; in [7], 50.1 µM (active); in experiment [8], 7.94 µM (active). Besides, the caspase-3 activation in [3] was 5.14%. Besides, the Potency result in experiment [4], in [5] and in experiment [6] was “inactive” throughout.

For `Oc1c(Cl)cc(Cl)cc1Cl`, the Potency in experiment [1], in [2] and in experiment [9] was more than 92 µM in each case. Also, the max response in experiment [8] was -6.96% and -8.43%.

Turning to `C#CCO`, the Potency in experiment [1], in experiment [2] and in experiment [9] was more than 92 µM throughout. Besides, the call in experiment [10] was inactive. Moreover, in experiment [3], the caspase-3 activation is -11.4% [at 91.7 µM, primary cells freshly taken from rat, solvent-only wells 0%, staurosporine 100%]. In addition, the Potency entry in [4], in [5], in experiment [6] and in experiment [7] was “inactive” in each case. Also, the max response in [8] is -2.39%.

For `CC(=O)[O-].CC(=O)[O-].O.O.[Cd+2]`, the Potency was more than 92 µM in experiment [1], more than 92 µM in [2], 50.1 µM (active) in experiment [7] and 10 µM (active) in experiment [8]. Further, the outcome in experiment [10] was inactive. The caspase-3 activation in experiment [3] is -14.3% [at 91.7 µM, primary cells freshly taken from rat, solvent-only wells 0%, staurosporine 100%]. Moreover, the Potency result in experiment [11], in experiment [5] and in experiment [6] was “inactive” in each case.

As for `CCCc1cc2c(n1Cc1ccc(C)cc1)C(C)C1CN(C(=O)c3ccccc3)C(C)(C(=O)OC)C21` (stereo not drawn), the Potency in experiment [12] was 7.94 µM (active); in experiment [4] it was 3.16 µM (active). Moreover, the result in experiment [10] was inactive. The Potency result in [11] is “inactive”.

For the molecule `COc1cc2c(cc1O)-c1c(O)c(OC)cc3c1[C@H](C2)N(C)CC3`, the Potency in experiment [12] was 3.16 µM (active); in experiment [13], more than 46 µM; in experiment [14], 2.51 µM (active). The outcome in experiment [10] was inactive. Further, the Potency entry in experiment [11] is “inactive”.

Regarding `O=[N+]([O-])c1cc(C(F)(F)F)cc([N+](=O)[O-])c1Cl`, the Potency is more than 92 µM in experiment [1], more than 92 µM in [2], more than 92 µM in [9] and 39.8 µM (active) in [7]. The caspase-3 activation in experiment [3] is 6.02% [at 91.7 µM, primary cells freshly taken from rat, solvent-only wells 0%, staurosporine 100%]. Moreover, the Potency entry in experiment [4], in [5] and in [6] was “inactive” in each case. Also, the max response in experiment [8] was 4.67%.

For the molecule `CC[C@@]12CCCN3CC[C@@]4(c5ccc(OC)c(O)c5N(C(C)=O)[C@H]4CC1)[C@H]32`, the Potency entry in experiment [12] and in experiment [15] was “inactive” throughout. The Potency in experiment [13] is more than 46 µM; in experiment [16], 0.794 µM (active). In addition, the outcome in [10] was inactive.

Regarding `c1ccc2cc3c(cc2c1)-c1cccc2cccc-3c12`, the Potency in experiment [1], in experiment [2] and in experiment [9] was more than 92 µM throughout. For the same molecule, the caspase-3 activation in experiment [3] is -4.56%. Moreover, the Potency entry in experiment [4], in experiment [5], in experiment [6] and in [7] was “inactive” in each case. Besides, the max response in experiment [8] was -11.7% and -17%.
